Sampled rows, rich in hits. Any-hit rate of the full collection: about 3.9%.
Autofluor counter – compound fluorescence in toxin protease inhibitor counterscreen | compound autofluorescence counterscreen, microsphere flow cytometry; active compounds read high | fluorescence intensity (test concentration not listed) | actives 3.1% (n = 360,000); in the data active = fluorescence intensity above about 16000; inconclusive = no clear call, values can overlap the other calls
CCHF vOTU inh – blocks the CCHF virus ovarian tumor domain protease. CCHFV vOTU protease, Pep-AMC fluorescence. AID 651958. inhibition, % at 11.5 µM. actives 0.55% (n = 370,000); in the data active = inhibition above about 30%; also: 0% = vehicle wells with enzyme and 100% = no enzyme wells
BoNT-A LC inh2 – blocks Botulinum neurotoxin A light chain protease; inhibition, % at 10 µM; actives 0.17% (n = 360,000); multiplex microsphere protease substrate cleavage, flow cytometry; AID 588499; also: plate controls were buffer without enzyme for full effect and enzyme alone for no effect
BoNT F protease – blocks Botulinum neurotoxin F light chain protease; Multiplex microsphere protease cleavage assay, flow cytometry; inhibition, % at 10 µM; actives 0.22% (n = 360,000); AID 588497; in the data active = inhibition above about 35%, passing the limit was not always enough; inconclusive = no clear call, values can overlap the other calls; also: plate controls were buffer without enzyme for full effect and enzyme alone for no effect
Anthrax LF inh2 – anthrax lethal factor protease inhibition; AID 588501; multiplex microsphere protease cleavage assay, LF; actives 0.12% (n = 360,000); inhibition, % at 10 µM; also: plate controls were buffer without enzyme for full effect and enzyme alone for no effect
Target sequence (P15917 whole entry, looked up): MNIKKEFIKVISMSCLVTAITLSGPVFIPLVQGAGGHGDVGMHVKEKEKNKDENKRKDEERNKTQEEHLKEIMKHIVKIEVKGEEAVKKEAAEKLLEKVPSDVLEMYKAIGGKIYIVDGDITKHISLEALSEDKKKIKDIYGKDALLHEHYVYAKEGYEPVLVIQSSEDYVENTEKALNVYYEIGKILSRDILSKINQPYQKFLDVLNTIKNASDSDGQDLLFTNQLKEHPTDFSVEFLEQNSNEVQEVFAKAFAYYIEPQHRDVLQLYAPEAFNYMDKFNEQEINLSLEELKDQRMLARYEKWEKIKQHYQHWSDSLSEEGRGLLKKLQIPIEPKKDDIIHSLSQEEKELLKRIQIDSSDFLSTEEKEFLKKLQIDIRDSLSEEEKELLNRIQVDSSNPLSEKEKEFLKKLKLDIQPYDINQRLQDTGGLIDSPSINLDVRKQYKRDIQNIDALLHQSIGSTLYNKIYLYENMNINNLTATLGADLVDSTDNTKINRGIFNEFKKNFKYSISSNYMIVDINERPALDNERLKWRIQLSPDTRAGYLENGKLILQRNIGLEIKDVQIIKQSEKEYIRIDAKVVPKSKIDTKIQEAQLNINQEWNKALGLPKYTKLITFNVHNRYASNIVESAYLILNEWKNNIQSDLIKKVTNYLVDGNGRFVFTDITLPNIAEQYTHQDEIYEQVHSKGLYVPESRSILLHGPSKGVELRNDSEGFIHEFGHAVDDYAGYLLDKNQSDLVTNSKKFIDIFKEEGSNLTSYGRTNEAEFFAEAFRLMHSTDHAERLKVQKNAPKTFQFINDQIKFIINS
SARS 3CLpro inh – SARS-CoV 3CLpro protease inhibition | P0C6X7 | recombinant SARS-CoV 3CLpro, quenched FRET peptide cleavage | inhibition, % at 6 µM | actives 0.14% (n = 290,000); in the data active = inhibition above about 12%
* hit, by the source's call; ? = inconclusive; nt = not tested or not shown. Rule as the data show it, unless noted: active = inhibition above about 30%; inconclusive = no clear call, values can overlap the other calls; inactive = below that.

SMILES | Autofluor counter | CCHF vOTU inh | BoNT-A LC inh2 | BoNT F protease | Anthrax LF inh2 | SARS 3CLpro inh
Cc1cc(C(=O)CSc2n[nH]c(N)n2)c(C)n1-c1ccccc1 | 16214* | -3 | 1 | 3 | -1 | 7
Cc1ccc(S(=O)(=O)Nc2ccccc2C(N)=O)cc1 | 17497* | -12 | -2 | -12 | -1 | 6
O=C(NCC(F)(F)F)Nc1ncccn1 | 4093 | 1 | 0 | -12 | 0 | 1
CCOC(=O)N1CCN(C(=O)c2nn(-c3cc(OC)cc(OC)c3)c(=O)c3ccccc23)CC1 | nt | nt | nt | nt | nt | 1
Nc1nnc(C(=O)c2ccccc2N)s1 | 21252* | nt | -2 | -3 | 0 | 4
COc1ccc(N=c2oc3cc(O)ccc3cc2C(=O)NCC2CCCO2)cc1 (centres undefined) | 21984* | -103 | ? | 2 | 1 | 1
CCCC(=O)Nc1ccc(C(=O)NCC2CCCO2)cc1 (centres undefined) | 24245* | 0 | -2 | -1 | 1 | -4
CCOC(=O)C1CCN(C(=O)c2cn(CCOC)c(=O)c3c2c2ccccc2n3C)CC1 | 23452* | -36 | 0 | -1 | -6 | -3
O[C@H](COc1cc(F)cc(F)c1)CN1CCC(C(O)(c2ccccc2)c2ccccc2)CC1 | nt | -2 | nt | nt | nt | nt
COc1ccc(N2C[C@H](CSC)[C@@H](CC(=O)Nc3ccccc3)C2=O)cc1 | 2881 | 10 | 0 | 0 | -4 | nt
Cc1ccc(/C=c2/sc3nnc(-c4ccccc4Cl)n3c2=O)o1 | 16190* | 3 | 0 | -2 | -3 | 3
O=C1CCC(=O)N1OCCCOc1ccccc1 | 17200* | 9 | -2 | -1 | -3 | -3
Cc1ccc(CNC(=O)COC(=O)c2ccc(S(=O)(=O)NCc3ccco3)cc2)cc1 | 3966 | -3 | -1 | -6 | 3 | nt
COC(=O)C1=C(C)NC(=O)NC1c1ccc2c(c1)OCO2 (centres undefined) | nt | 9 | nt | nt | nt | 2
Cc1ccc[n+](CC(=O)Nc2cc(C(F)(F)F)ccc2Cl)c1 | 8478 | -7 | 1 | 4 | -4 | -4
COc1cccc2cc(C(=O)N3CCCCC3C)c(=O)oc12 (centres undefined) | 3326 | -3 | -1 | -8 | -4 | 0
CC(C)c1c(C(=O)N/N=C/c2ccc3c(c2)OCO3)nnn1-c1nonc1N | 6042 | 1 | 0 | -7 | -3 | 0
CC(=O)c1cc(-c2ccc(-c3ccccc3)c(F)c2)c(=O)n2c1CCC2 | nt | 0 | nt | nt | nt | nt
O=S(=O)(Nn1c(O)c(C=C2N=c3ccccc3=N2)sc1=S)c1ccccc1 | 4112 | 15 | 6 | 3 | 0 | 3
O=C1CCC/C1=C/Nc1ccc(Cl)cc1 | 2603 | 19 | 0 | 4 | 2 | 7
Cc1ccc(Cn2ccc(NC(=O)c3cc(-c4cccs4)on3)n2)cc1 | 25079* | 1 | -3 | -6 | 0 | -4
O=C(NNC(=O)C1CCCO1)c1ccc([N+](=O)[O-])cc1 (centres undefined) | 3431 | -1 | 1 | -9 | 2 | 1
N/C(=N\OC(=O)CCC1CCCCC1)c1cccnc1 | 21493* | 7 | -2 | -2 | -4 | -2
Cc1ccc(N(CN2CCCC2=O)C(=O)c2ccc(C)c(C)c2)cc1 | 21259* | -2 | ? | 3 | -1 | 3
CC(O)CNC1c2ccccc2CC1O (centres undefined) | 3499 | -19 | 0 | -5 | 1 | nt
SMILES | Autofluor counter | CCHF vOTU inh | BoNT-A LC inh2 | BoNT F protease | Anthrax LF inh2 | SARS 3CLpro inh
CN1C(=CC=C2C=C(I)C(=O)C(I)=C2)C(C)(C)c2ccccc21 | 3157 | 11 | 101* | 19 | 55* | 1
Cc1nc2c(C(=O)NCc3ccccc3)c[nH]n2c(=O)c1Cl | 20750* | 2 | 5 | 7 | -8 | 7
CCOC(=O)c1c(-c2ccccc2)oc2ccc(OCC)cc12 | 2673 | -1 | -1 | -6 | -2 | 4
COc1cccc(CNC(=O)C(=O)N2CCC3(CC2)OCCN3S(=O)(=O)c2ccc(C)cc2)c1 | 5104 | -3 | 1 | 6 | -2 | nt
CCOC(=O)N1CCN(S(=O)(=O)c2cc([N+](=O)[O-])ccc2C)CC1 | 4535 | -3 | -1 | -8 | -2 | 1
O=c1c2ccccc2[nH]c(=S)n1CC1CCCO1 (centres undefined) | 3806 | 5 | -1 | -42 | 0 | -1
O=C(NCc1ccccc1)Oc1cccc(Cl)c1 | 19856* | -3 | 2 | 0 | 0 | -3
Clc1nnc(N/N=C/c2ccccc2)c2ccccc12 | 16810* | -4 | -3 | -3 | -5 | 0
O=C(O)c1ccc(NS(=O)(=O)/C=C/c2ccccc2)cc1O | 21416* | 10 | 5 | 4 | 1 | 8
O=C(C1CCCO1)N1CCN(S(=O)(=O)c2ccccc2)CC1 (centres undefined) | 22925* | nt | -2 | 0 | 0 | 1
CCn1c(SCC(=O)N2CCCCC2C)nc2ccsc2c1=O (centres undefined) | 7945 | -10 | 1 | 16 | -3 | 1
O=C(c1ccc(S(=O)(=O)Nc2ccccc2F)cc1)N1CCC1 | 4455 | -1 | 6 | 8 | 4 | nt
COc1cccc(N2CCN(CC(=O)N(C)Cc3ccccc3Cl)CC2)c1 | nt | -4 | nt | nt | nt | nt
COc1ccc(C(=O)O/N=C(\N)Cc2ccc(Cl)cc2)cc1OC | 3250 | -1 | 0 | -4 | 7 | -1
CNC(=O)c1csc(-c2ccc(C)cc2)n1 | 20516* | -6 | 2 | 3 | -9 | 6
O=C(CSc1nc2cc(Cl)ccc2o1)NCCc1ccccc1 | 19890* | -8 | -1 | -4 | 0 | 2
O=C(Nc1nc(-c2ccccc2)cs1)C1CCCCN1S(=O)(=O)c1ccc(Cl)cc1 (centres undefined) | 16281* | nt | 1 | -5 | -5 | 8
CC(=O)NC(CC(=O)NCCN1C(=O)S/C(=C\c2ccccc2)C1=O)c1ccccc1 (centres undefined) | 4019 | 1 | 0 | -5 | 3 | 8
COc1cccc(CN(CC(=O)NCC2CCCO2)C(=O)CNS(=O)(=O)c2ccccc2)c1 (centres undefined) | 16841* | -7 | -2 | -2 | -1 | 1
COC(=O)c1cc(OC)c(OC)cc1NC(=O)c1ccco1 | 3074 | 2 | 1 | -2 | 0 | -4
COc1ccccc1NC(=O)CSc1nnc(Cc2cccn2C)n1CCc1ccccc1 | 24958* | -7 | -4 | -7 | -3 | 4
